RORg inh: inhibitors of mouse ROR gamma transcriptional activity; Drosophila S2 Gal4-RORgamma UAS-luciferase reporter, 20 h; P51450; AID 2551; actives 5.4% (n = 310,000); Potency, µM (top dose mostly 53.6 µM), inactives show top-dose activity change, negative = inhibition, hits mostly inhibitors; further: potency means the concentration at half of the fitted maximal effect; nearly all actives have a fitted effect of over 60% in size
Target sequence (P51450 whole entry, looked up, the tested form may be a part): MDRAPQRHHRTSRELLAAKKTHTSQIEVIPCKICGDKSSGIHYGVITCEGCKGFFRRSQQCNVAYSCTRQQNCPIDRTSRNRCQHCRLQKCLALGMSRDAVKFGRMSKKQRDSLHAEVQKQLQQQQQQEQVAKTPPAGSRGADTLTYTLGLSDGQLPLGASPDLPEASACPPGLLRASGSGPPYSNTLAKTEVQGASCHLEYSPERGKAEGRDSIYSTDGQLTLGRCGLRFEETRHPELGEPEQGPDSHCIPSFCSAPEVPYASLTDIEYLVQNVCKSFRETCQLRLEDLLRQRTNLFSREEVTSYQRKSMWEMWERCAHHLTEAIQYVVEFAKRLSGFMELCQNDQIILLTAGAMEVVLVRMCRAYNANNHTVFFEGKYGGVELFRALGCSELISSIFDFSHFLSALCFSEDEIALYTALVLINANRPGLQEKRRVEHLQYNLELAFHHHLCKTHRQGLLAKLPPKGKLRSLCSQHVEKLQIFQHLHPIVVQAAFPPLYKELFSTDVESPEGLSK
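Drosophila Schneider cells stably carrying a metallothionein-driven Gal4 DBD–ROR gamma fusion and a UAS-Photinus luciferase reporter were exposed to compound for 1 hr, then induced with copper sulfate (700 uM final) for 20 hr at ambient temperature before luminescence reading.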
DT40 TDP1 CPT: DT40-hTDP1 cell growth loss with CPT; AID 686979; Potency, µM (series often up to 46.2 µM), inactives show top-dose activity change, negative = growth inhibition, usual class: inhibitors; chicken DT40 Tdp1-/-;hTDP1 cells + 20 nM CPT, ATP luminescence, 48 h; actives 12% (n = 420,000); further: potency means the concentration at half of the fitted maximal effect; nearly all actives have a fitted effect of over 55% in size
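Chicken DT40 Tdp1-/- cells stably complemented with human TDP1 were seeded at 400 cells/well in medium containing 20 nM camptothecin, exposed to pin-transferred compounds, and grown at 37 °C for at least 48 hr. Viability was read as ATP luminescence.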
Gal4-VP16 FLuc: inhibits Gal4-VP16 luciferase reporter, ROR gamma counter-screen; Drosophila S2 Gal4-VP16 UAS-luciferase, luminescence, 20 h; Potency, µM (doses to about 53.6 µM), for the others: top-dose activity, negative = inhibition, usual class: inhibitors; actives 3.5% (n = 310,000);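 further: Gal4-VP16 expression switched on by copper sulfate through the metallothionein promoter; potency means the concentration at half of the fitted maximal effect; nearly all actives have a fitted effect of over 50% in size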
DT40 TDP1 no CPT: qHTS for Inhibitors of human tyrosyl-DNA phosphodiesterase 1 (TDP1): qHTS in cells in absence of CPT; DT40 Tdp1-/- hTDP1 cells, no CPT, ATP luminescence, 48 h; Potency, µM (titrated, usually from 46.2 µM), inactives show at the highest dose activity change, negative = growth inhibition, actives largely listed as inhibitors; actives 15% (n = 420,000); AID 686978, 2013; further: potency means the concentration at half of the fitted maximal effect; nearly all actives have a fitted effect of over 55% in size
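Compound effects on proliferation are scored in DT40 Tdp1-/-;hTDP1 cells in the absence of CPT. ATP levels (CellTiter-Glo luminescence) are recorded after a ≥48 hr, 37 °C incubation.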
ELG1 repair inh: ELG1-dependent DNA repair inhibition | actives 2.3% (n = 330,000) | Potency, µM (series often up to 46.1 µM), inactives show at the top dose activity change, negative = inhibition, usual class: inhibitors | HEK293T ELG1-luciferase reporter, luminescence, 16 h; DNA damage induced by 5-fluorouridine; further: potency means the concentration at half of the fitted maximal effect; nearly all actives have a fitted effect of over 55% in size
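DMSO vehicle served as the neutral condition. Each well held 2,000 cells given 5-fluorouridine plus compound; after 16 hr at 37 °C/5% CO2, ONE-Glo was added and luciferase measured 30 min later.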
IL-1B inflam inh: inflammasome signaling inhibition, IL-1 beta readout; THP-1 LPS/ATP IL-1B secretion, AlphaLISA, 16 h; stronger effect = lower value; activity change, % at 57.5 µM; actives 4.7% (n = 360,000); in the data active means activity change below about -50%; inconclusive means mostly about -30% to -49%
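Secreted IL-1B measured by AlphaLISA bead assay after 16 h compound exposure of THP-1 cells; compounds (final up to 57.5 uM) added 1 h before LPS (250 ng/mL) and ATP (1.25 mM) stimulation; lower signal means less secretion.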
* marks the source's active call; other numbers are inactive results; ? = inconclusive; . = no result given; [ ] = remark or other dose. Rows were chosen to be rich in hits. Some 21% of all compounds tested hit in one or more screens of this group. Unless noted, the call rests on the fitted dose curve; in most records, active means well fitted curve in the direction sought with a large enough effect; inconclusive means small, poorly fitted or top-dose-only effect, or another doubt; inactive means no such curve, though single readings can be large; an effect the other way counts as inactive or inconclusive. On the % scale 0 is the no-effect control and ±100 the full control effect.

SMILES	RORg inh	DT40 TDP1 CPT	Gal4-VP16 FLuc	DT40 TDP1 no CPT	ELG1 repair inh	IL-1B inflam inh
O=C(Nc1nc2ccccc2[nH]1)c1ccc(Cl)c(S(=O)(=O)N2CCCC2)c1	6.3µM*	18µM*	8.9µM*	16µM*	?	-59*
CC1(C(=O)Nc2cnc3ccccc3c2)CCN1C(=O)C/C=C/c1ccccc1 (stereo unspecified)	.	3.3µM*	.	6.5µM*	.	0
Cc1ccsc1C1CC(=O)Nc2ccccc2S1 (stereo unspecified)	15%	?	5%	?	11%	22
O=C(NC(=S)NCc1cccnc1)c1ccccc1F	-27%	2%	5%	0%	-1%	11
c1ccc2c(c1)oc1c(Nc3ccc4c(c3)OCCO4)ncnc12	-15%	8.9µM*	-8%	?	?	0
c1ccc(-n2nnnc2SCc2cccc(CSc3nnnn3-c3ccccc3)n2)cc1	99%	?	1%	13µM*	?	-10
N#Cc1ccc(/C=C2/C=Cc3ccccc32)cc1	.	?	.	-1%	.	.
CCN(CC(=O)NCc1cccs1)C(=O)c1ccc(NS(=O)(=O)c2ccc(C(C)=O)cc2)cc1	.	-15%	.	2%	10%	-3
COc1cc(OC)c(OC)cc1/C=C1\Oc2cc(OS(C)(=O)=O)ccc2C1=O	0%	1%	-10%	-19%	-9%	4
COc1ccc(C=C(C(=O)c2ccccc2)C(=O)c2ccccc2)cc1	.	?	.	?	.	-82*
Nc1c(C(=O)Nc2ccccc2)sc2nc3c(c(-c4ccco4)c12)CCCC3	26%	?	-7%	?	?	-51*
COCCNC(=O)c1[nH]c2cc(C)ccc2c1Sc1ccc(Cl)cc1	.	0%	.	-10%	.	.
CCOc1cccc(C2c3c(oc4cc(C)c(C)cc4c3=O)C(=O)N2c2nc(C)c(C)s2)c1 (stereo unspecified)	.	-6%	.	-28%	.	.
Cc1nn(C(=O)c2cccc(F)c2)c(C)c1S(=O)(=O)N1CCOCC1	.	-16%	.	-15%	.	.
CCOc1cccc(CC(=O)Nc2ccc3nc(N4CCCCC4)cc(C)c3c2)c1OCC	.	21µM*	.	?	.	.
CCN(CC)S(=O)(=O)c1ccc(N2CCCCC2)c(C(=O)Nc2ccccc2N2CCOCC2)c1	10%	10µM*	2%	9.2µM*	-23%	-19
OC(c1cccc(CN2CCCCC2)c1)c1ncc(-c2cccc3ccccc23)[nH]1 (stereo unspecified)	.	?	.	?	.	-7
Cc1cc(=O)oc(C)c1C(=O)N1CCN(C(c2ccccc2)c2ccccc2)CC1	?	21µM*	-5%	29µM*	4%	-2
Cn1cc(-c2cc3n(n2)CCC(=O)N3CC(=O)NCc2ccc(Cl)cc2)c2ccccc21	.	-28%	.	-29%	.	.
Cc1ccc(F)c(S(=O)(=O)NC(=O)C2(C)CCN2C(=O)c2ccc(C(F)(F)F)nc2C)c1 (stereo unspecified)	.	0%	.	-27%	.	23
O=C(Nc1ccccc1)N1CC[C@@]2(CCCN(C(=O)c3ccncc3)C2)C1	-1%	17%	-6%	1%	.	.
Cc1cc(NC(=O)Nc2cccc(Cl)c2)n(-c2ccccn2)n1	-1%	?	-8%	18µM*	16µM*	-73*
CCOc1ccc(Nc2ccc([N+](=O)[O-])c3nonc23)cc1	.	?	.	23µM*	?	13
CC(=O)Oc1ccc(Cl)cc1/C=C/c1ccc2ccccc2n1	9%	?	-7%	29µM*	?	-2
COc1ccc(C(=O)Nc2cccnc2Sc2ccc(Cl)cc2)cc1	36%	-20%	22%	?	?	17
SMILES	RORg inh	DT40 TDP1 CPT	Gal4-VP16 FLuc	DT40 TDP1 no CPT	ELG1 repair inh	IL-1B inflam inh
COc1ccc(N2CC(c3nc(-c4cc(OC)c(OC)c(OC)c4)no3)CC2=O)cc1Cl (stereo unspecified)	.	?	.	16µM*	.	.
COc1ccccc1-c1nc(SCC(=O)Nc2ccccc2)n[nH]1	1%	-24%	1%	-20%	-33%	0
CCN(CC)C(=O)Cn1c(=O)n(Cc2ccc(F)cc2)c(=O)c2sccc21	11%	9.2µM*	-8%	?	1%	4
CCc1nc2c(OCCC3CCCCC3)cccn2c1N(C)C(=O)CC(C)C	.	21µM*	.	10µM*	.	?
Nc1c([N+](=O)[O-])c(=O)oc2ccccc12	-42%	-21%	6%	-10%	0%	39
Cc1ccc(NC(=O)c2ccc(OC(F)F)cc2)cc1S(=O)(=O)N(C)C	?	?	-2%	?	?	0
CCOc1ccc(NS(=O)(=O)c2ccc(C(=O)N3CCCCC3)cc2)cc1	?	15µM*	?	13µM*	-15%	32
CCOC(=O)C1(CCOC)CCN(Cc2ccncc2)CC1	-16%	15%	-12%	-4%	10%	22
O=C(NCc1ccc(F)cc1)C1CCN(C(=O)c2ccc(-n3ccc4ccccc43)s2)CC1	.	16µM*	.	15µM*	.	.
O=C(N/N=C/c1oc(O)c2ccccc12)c1ccccc1O	?	4%	-1%	7%	25%	0
COc1ccc(CN2C(=O)C(CC(=O)NC3CC3)CC(C(=O)N3CCOCC3)=C2C)cc1 (stereo unspecified)	.	-22%	.	?	.	37
CC(CNC(=O)CCn1ccc2cc(S(=O)(=O)N3CCCC3)ccc21)c1ccccc1 (stereo unspecified)	42%	?	1%	-25%	-19%	1
O=C1CCCC(C(C(=O)OCc2ccccc2)C(=O)OCc2ccccc2)C1 (stereo unspecified)	9%	.	6%	.	.	.
CN(C)c1ccc(/C=N/n2ncc3ccccc32)cc1	0.71µM*	-10%	7.1µM*	-18%	?	-15
Cc1ccc(NC(=O)C2CCN(S(=O)(=O)c3c(C)noc3/C=C/c3ccco3)CC2)cc1C	.	?	.	13µM*	.	.
Cc1cc[n+](CC#N)cc1	.	-10%	.	2%	.	.
CCc1ccc(-c2cc(-c3n[nH]c(=S)n3CC)c3ccccc3n2)cc1	2µM*	.	-23%	.	-11%	.
CCCCc1c(-c2ccc(OC)cc2)ncn1CCc1ccccc1OC	.	21µM*	.	23µM*	.	-114*

Bioassay records: PubChem BioAssay, National Center for Advancing Translational Sciences (NCATS)
